Compound activity as filed in PubChem.
ANO1 block: mouse TMEM16A channel inhibition, primary screen. 310,000 compounds, 1.2% hits. normalized B-score (activity score, 25-100; higher = stronger inhibition) at 10 µM. AID 588511. HEK293 TMEM16A/YFP iodide influx fluorescence, ionomycin;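 active = ratio plate-corrected score three or more library SD toward inhibition, starting fluorescence score within five deviations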;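 also: score derived from kinetic fluorescence span divided by baseline fluorescence per well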
CHO-K1 Ca antag: counter-screen for M1 antagonists: effect in parental CHO-K1 cells; ATP-induced calcium, Fluo-8 fluorescence; inhibition, % at 3 µM; 360,000 compounds, 0.6% hits;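 active = inhibition above a per-plate cutoff, the plate's mean sample inhibition plus 3 SD, cut at about 24% in these data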;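 also: 0% = DMSO plus EC80 ATP and 100% = DMSO alone without ATP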
CHO-K1 Ca PAM: M1 PAM counterscreen hit in parental CHO-K1 cells. 360,000 compounds, 0.02% hits. activation, % at 3 µM. ATP EC20, Fluo-8 calcium fluorescence; 0% at ATP EC20, 100% at ATP max. AID 602247;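 active = activation above the run cutoff, the mean activation of all test compounds plus 3 SD, cut at about 40% in these data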;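 also: peak over basal fluorescence ratio in a 140 s read after ATP addition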
M1 ag parental: counter-screen for M1 agonists: effect in parental CHO-K1 cells. 360,000 compounds, 0.48% hits. AID 602248. activation, % at 3 µM. Fluo-8 calcium fluorescence; scaled to maximal ATP response, vehicle zero; in the data active = activation above about 15%;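 also: untransfected CHO-K1 host cells lacking M1 receptor as counterscreen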
ANO1 activ: activates or potentiates the mouse TMEM16A chloride channel; Q8BHY3; HEK293 TMEM16A/YFP-H148Q/I152L, iodide quench fluorescence; hits give low values; B-score at 10 µM; 340,000 compounds, 0.3% hits; AID 623877;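 active = fluorescence-ratio B-score plate-corrected deviation score at least 3 library SD below zero, with starting fluorescence score within 5 deviations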;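 also: channel opened by trigger with iodide after compound preincubation; score built on the fluorescence ratio of max minus min over baseline; more negative score means more quench and so TMEM16A activation or potentiation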
NTR1 ag: agonists of human neurotensin receptor NTR1. P30989. NTR1-U2OS beta-arrestin-GFP spot imaging, agonist mode. activation, % at 20 µM. 330,000 compounds, 0.17% hits;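 active = activation at or above 40% of the spot to cytoplasm intensity ratio, with at least 20 cells analyzed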;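 also: 0% = DMSO without peptide and 100% = 100 nM NTR1 peptide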
Target sequence (P30989 whole entry, looked up): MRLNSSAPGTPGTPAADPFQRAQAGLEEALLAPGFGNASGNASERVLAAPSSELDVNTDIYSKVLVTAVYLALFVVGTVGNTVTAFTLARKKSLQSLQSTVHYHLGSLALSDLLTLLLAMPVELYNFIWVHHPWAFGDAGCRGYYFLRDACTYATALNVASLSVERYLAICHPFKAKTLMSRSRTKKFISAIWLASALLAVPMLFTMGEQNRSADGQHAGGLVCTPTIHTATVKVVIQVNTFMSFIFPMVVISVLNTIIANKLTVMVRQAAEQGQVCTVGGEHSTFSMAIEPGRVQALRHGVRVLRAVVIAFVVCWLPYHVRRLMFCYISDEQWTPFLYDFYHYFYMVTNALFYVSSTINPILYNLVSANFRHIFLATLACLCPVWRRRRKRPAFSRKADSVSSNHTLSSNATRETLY
Active calls of the source: *; i = inactive; nt = no result given. The list is not random: actives were taken first. Their share in the collection is about 2.2%.

SMILES | ANO1 block | CHO-K1 Ca antag | CHO-K1 Ca PAM | M1 ag parental | ANO1 activ | NTR1 ag
CCOC(=O)N1CCN(C(=O)c2ccc(Cn3c(=S)[nH]c4ccc(Br)cc4c3=O)cc2)CC1 | 100* | -6.3 | -1.9 | -0.3 | i | 13.5
O=S(=O)(NCc1ccccc1)c1ccc(S(=O)(=O)N(Cc2cccs2)CC2CCCO2)cc1 (stereo unspecified) | i | 27.8* | -7.0 | 0.0 | i | 4.6
Cc1ccc(NS(=O)(=O)c2cc([N+](=O)[O-])ccc2NNC(=S)Nc2cc(C)ccc2C)c(C)c1 | 100* | 18.4 | -3.2 | 6.5 | i | 9.0
COc1ccccc1NC(=O)Nc1nc(C(C)(C)C)cs1 | i | -25.0 | 36.7 | 31.0* | i | 23.2
COc1ccc(-c2nnc(SCCC(=O)O)n2-c2ccccc2)cc1OC | i | -2.8 | -5.9 | 0.1 | i | 0.5
CCOc1ccc(NC(=O)Cc2ccc(S(=O)(=O)N3CCCCC3)cc2)cc1OCC | nt | -7.9 | -6.8 | 0.7 | i | 2.3
Cc1ccc(C(=O)NNC(=S)NC(=O)c2ccc(Cl)cc2Cl)cc1 | 100* | 13.2 | -13.2 | 107.0* | i | 4.5
CC1(c2ccc(OC(F)F)cc2)NC(=O)N(CC(=O)Nc2ccccc2)C1=O (stereo unspecified) | i | 17.3 | 11.9 | 46.1* | -10.2* | 3.3
O=C1Nc2ccc(Cl)cc2C(=O)C1(F)c1ccccc1 (stereo unspecified) | i | 1.2 | 15.0 | 17.2* | i | 2.2
O=C(c1ccc2ccccc2c1)C1CCCN(C(=O)c2cccnc2)C1 (stereo unspecified) | i | 2.1 | -15.6 | 2.9 | i | 1.2
CN1C(=O)N(CC(=O)c2ccc3c(c2)OCO3)C(=O)C12CCCCC2 | nt | -5.0 | 14.5 | 1.5 | nt | nt
O=C(COc1ccccc1[N+](=O)[O-])Nc1ccc2oc(=O)ccc2c1 | i | -13.8 | 13.2 | 0.9 | i | -1.1
CCC(C)[C@@H](NC(=O)OC(C)(C)C)c1nnc(S(=O)(=O)Cc2cccc(C)c2)o1 (stereo partly specified) | nt | 26.5* | -10.2 | 0.1 | i | nt
CCOC(=O)c1sc(Nc2ccccc2)nc1C | i | -28.8 | 30.6 | 0.2 | i | 0.5
CN(C)CCNc1ncnc2c1ncn2[C@H]1CN(Cc2ccco2)C[C@@H](CO)O1 | nt | -8.9 | -0.5 | 0.7 | nt | nt
NC(c1csc(Nc2cnccn2)n1)c1ccccc1Cl (stereo unspecified) | nt | -10.4 | 15.5 | 0.9 | nt | nt
CCOc1ccc(CNc2ccc(S(N)(=O)=O)cc2)cc1 | i | 9.7 | -5.8 | 1.2 | -5.1* | 1.1
Cc1ccc(C(=O)NCCSc2ccc(Cl)cc2)cc1S(=O)(=O)Nc1ccccc1 | 100* | -13.9 | 17.9 | 6.6 | i | 9.4
O=C(O)C(Cc1ccccc1)N1C(=O)/C(=C/c2cccc3ccccc23)SC1=S (stereo unspecified) | 100* | nt | nt | nt | nt | nt
CC(=O)Nc1ccc(S(=O)(=O)Oc2ccc3c(c2)C(C)=CC(C)(C)N3)cc1 | 25* | nt | nt | nt | nt | 4.6
O=C1c2[nH]c3ccccc3c2CC1N1C(=O)c2ccccc2C1=O (stereo unspecified) | nt | -5.5 | 11.8 | 8.3 | nt | nt
